Screening results from PubChem BioAssay.
Rows were chosen to be rich in hits. Some 3.5% of all compounds tested hit in one or more screens of this group.
FBW7 act – activators of human E3 ligase FBW7. Q969H0. AlphaScreen FBW7–phospho-cyclin E peptide binding, activator screen. normalized activity (activation), % at 26.1 µM. hit rate 0.13% among 650,000; in the data active = normalized activity above about 1.9%;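 also: purified mutant Fbw7 with reduced substrate affinity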
Target sequence (Q969H0 whole entry, looked up): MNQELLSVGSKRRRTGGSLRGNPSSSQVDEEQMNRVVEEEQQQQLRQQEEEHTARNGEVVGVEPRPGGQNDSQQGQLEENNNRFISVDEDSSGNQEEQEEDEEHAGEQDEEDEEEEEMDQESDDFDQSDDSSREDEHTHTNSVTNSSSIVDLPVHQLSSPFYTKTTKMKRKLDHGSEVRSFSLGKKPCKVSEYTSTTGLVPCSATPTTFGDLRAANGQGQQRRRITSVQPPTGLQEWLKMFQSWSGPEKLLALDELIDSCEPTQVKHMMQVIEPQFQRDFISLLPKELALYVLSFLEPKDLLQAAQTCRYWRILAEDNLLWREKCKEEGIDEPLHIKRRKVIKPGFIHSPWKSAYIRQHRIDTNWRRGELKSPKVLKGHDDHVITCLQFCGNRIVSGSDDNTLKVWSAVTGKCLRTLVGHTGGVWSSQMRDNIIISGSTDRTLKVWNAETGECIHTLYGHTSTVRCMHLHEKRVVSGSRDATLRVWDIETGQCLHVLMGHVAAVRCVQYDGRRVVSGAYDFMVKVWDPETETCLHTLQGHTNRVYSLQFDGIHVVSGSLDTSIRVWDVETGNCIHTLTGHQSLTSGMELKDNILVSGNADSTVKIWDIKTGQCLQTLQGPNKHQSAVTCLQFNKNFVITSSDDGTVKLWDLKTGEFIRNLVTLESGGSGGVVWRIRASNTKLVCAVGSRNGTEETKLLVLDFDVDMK
TEAD-YAP block – TEAD-YAP interaction inhibition; inhibition, % at 9.12 µM; HEK-TIYL cells, TEAD-Gal4/YAP UAS-luciferase luminescence; hit rate 1.4% among 640,000; in the data active = inhibition above about 32%;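 also: 0% = median of test compound wells and 100% = reference inhibitor wells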
MITF inh – inhibitors of human MITF. O75030. AlphaScreen MITF homodimerization, bead proximity signal. inhibition, % at 2.6 µM. hit rate 0.91% among 650,000. AID 1259374; in the data active = inhibition above about 50%;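 also: 0% = vehicle wells with protein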
GPR151 ag – activates the human receptor GPR151 | PathHunter beta-arrestin GPR151 cells, luminescence | activation, % at 11.2 µM | AID 1508602 | hit rate 1% among 650,000 | Q8TDV0; in the data active = activation above about 4.9%;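 also: 0% = median of compound wells and 100% = cells with positive control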
Starred values were filed as active, the others as inactive; . = no result given; ! = not active in a repeat.

SMILES | FBW7 act | TEAD-YAP block | MITF inh | GPR151 ag
Cc1cncc2cccc(NC3CCCN(C(=O)c4cccc(Br)c4)C3)c12 (stereo unspecified) | 0.1 | 8.4 | 5.9 | -1.4
COc1ccc(COC(=O)C2=C(C)NC3=C(C(=O)CC(C)(C)C3)C2c2ccc(-c3ccccc3)cc2)cc1 (stereo unspecified) | 0.4 | 15.1 | 4.6 | -0.9
O=C1NCC2=C1C(c1ccccc1)Nc1ccccc1N2 (stereo unspecified) | 0.0 | -0.8 | -0.5 | 0.5
Cc1ccc(C)c(OCC(=O)N/N=C\c2ccccc2F)c1 | 0.1 | -9.9 | -7.6 | 0.0
Nc1nc2ccccc2n1C(=O)c1ccc(F)cc1 | -0.1 | 52.0* | 1.2 | -5.2
CC(C)(C)C(=O)N1CCC[C@@H](Cn2nc(-c3cccs3)ccc2=O)C1 | 0.2 | 66.1* | 11.5 | 0.1
CCc1n[n+](CC(=O)c2ccc3c(c2)OCCO3)c(N)s1 | 0.1 | 62.6* | -10.0 | -7.7
COc1cccc(-c2noc(C3CCCN(C(=O)c4c(OC)cccc4OC)C3)n2)c1 (stereo unspecified) | 0.0 | 63.4* | 9.9 | -0.7
COc1ccc(-n2nc3c(c2NC(=O)c2cc([N+](=O)[O-])ccc2Cl)CSC3)cc1 | 0.3 | 61.0* | 12.9 | 1.8
COc1ccc(Nc2nnc(SCC(=O)c3c[nH]c4ccccc34)s2)cc1 | 0.0 | -7.5 | 3.4 | 3.0
Cc1cc(C)n(CC(O)Cn2c(C)c(C)c3ccccc32)n1 (stereo unspecified) | -0.3 | -4.8 | 52.8* | -0.2
Cc1nc2ncnn2c(NCC2CCCCC2)c1C | -0.3 | 0.8 | 47.1 | 4.2
COc1ccc(-c2nc(NCc3nc4ccccc4[nH]3)c3ncn(-c4ccsc4)c3n2)cc1 | 0.1 | 26.9 | 15.5 | 1.0
O=c1oc2cc(O)ccc2cc1-c1ccc(Cl)cc1 | 0.9 | 42.1* | -16.8 | -11.7
COc1ccc(NC(=S)Nc2ccc(N3CCOCC3)c3nonc23)cc1OC | -0.4 | -12.6 | 24.2 | 0.0
CN(C)c1cccc(Nc2ccnc3c(-c4ccc(O)cc4)cnn23)c1 | -0.3 | -37.6 | -9.5 | 0.9
Cc1ccc(NC(=O)c2cnn3ccccc23)cc1C | -0.1 | 65.5* | -5.3 | -3.3
Cc1ccc(C(=O)Nc2noc3ccccc23)cc1 | -0.1 | 76.3* | 5.2 | -4.5
Cc1ccc(S(=O)(=O)NS(=O)(=O)c2ccccc2)cc1 | 0.1 | -0.3 | -12.8 | 0.8
Cc1ccc(N2CC(C(=O)Nc3ccccc3C(N)=O)CC2=O)cc1 (stereo unspecified) | -0.1 | 2.9 | 14.6 | -0.6
CCOC(=O)C1Nc2c(ccc(C(=O)O)c2C)C2C=CCC12 (stereo unspecified) | -1.2 | 12.7 | 65.5* | 0.6
CCN(CC)c1ccc(/C=C2/C(=O)NC(=S)N(Cc3ccco3)C2=O)cc1 | -0.3 | 2.6 | 75.0* | 0.1
Nc1nc2c(s1)CCc1c-2cnn1-c1ccccc1 | 0.1 | 44.9* | -3.4 | -0.5
NNc1nncc2ccccc12 | 0.7 | 37.3*! | 5.0 | -0.9
CCN1/C(=C/c2ccc3ccccc3[n+]2CC)Sc2ccc(C)cc21 | -0.5 | 79.2* | -9.0 | 0.4
SMILES | FBW7 act | TEAD-YAP block | MITF inh | GPR151 ag
Cc1cc(C)cc(Nc2ncnc3c2c(-c2ccccc2)cn3-c2ccc(C)c(Cl)c2)c1 | 0.1 | -4.7 | 1.7 | 0.0
CC(C)n1cnc2c(NC3CC3)nc(N3CCN(c4ccccn4)CC3)nc21 | -0.2 | 35.3* | 11.8 | 2.5
CCCCCCSc1nc2sc3c(c2c(=O)n1-c1ccc(C)cc1)CC(C)(C)OC3 | 0.1 | 1.4 | 10.4 | 0.6
Cc1ccccc1C(=O)Nc1nnc(-c2cccnc2)s1 | 0.2 | 5.0 | 15.0 | -1.3
COc1ccc(C)cc1NS(=O)(=O)c1cccc(C(=O)O)c1 | 1.9* | -2.0 | 19.0 | -0.3
CCCCOc1ccc(C(=O)Nc2c(C(N)=O)oc3ccccc23)cc1 | 0.2 | 3.8 | 8.4 | -1.8
CC(C)(C)NC(=O)CCCN1C(=O)/C(=C/c2ccc3c(c2)OCO3)SC1=S | 0.6 | 24.0 | -0.8 | -1.7
O=C(/C=C/c1ccccc1)N1CCc2ccccc21 | 0.3 | 65.9* | 5.5 | -5.6
Cc1cc(C)c(CN2CCC3(CCC(CNC(=O)c4ccn(C)n4)O3)CC2)cc1C (stereo unspecified) | 0.1 | 0.5 | -10.1 | 1.2
Cc1ccc(S(=O)(=O)N2CCSC2c2ccccc2Cl)cc1[N+](=O)[O-] (stereo unspecified) | -0.1 | -0.4 | 2.4 | -0.6
Cc1cc(C2=NNC(=Nc3ccccc3)SC2)c(C)n1CC1CCCO1 (stereo unspecified) | -0.1 | 53.8* | 7.5 | -0.1
Cc1cccc2cc(CN(CCCO)S(=O)(=O)c3cccc4nsnc34)c(=O)[nH]c12 | 0.0 | -1.8 | 0.3 | 0.2
O=C(O)c1cc2c3c(c1)C1C=CCC1C(c1ccccc1)N3CC1CC=CC21 (stereo unspecified) | 0.1 | 12.8 | 56.4* | 1.3
COC(=O)C1=C(C)NC(=O)N(C(C)=O)C1c1ccc(OC)cc1 (stereo unspecified) | 0.1 | 2.5 | 6.5 | -2.1
Cc1nn(C(=O)c2ccc(Cl)cc2)c(C)c1Sc1ccccc1[N+](=O)[O-] | 0.0 | -3.9 | 15.6 | -1.1
Cc1cccc(C(=O)Nc2c(C(=O)N3CCN(C)CC3)cnn2-c2ccccc2)c1 | 2.3* | 11.2 | 14.0 | -0.7
CCN1C(=O)[C@H]2[C@H]3[C@H](O)[C@H](O)C/C(=N\O[C@H](C)CN4CCCc5nc(C)c(C)cc54)[C@@H]3CC[C@H]2C1=O | -0.1 | . | 5.2 | -1.8
Nc1ccc(-c2nc3ccc(C(=O)O)cc3s2)cc1 | 0.2 | 75.2* | -10.2 | -8.5
O=C(Nc1cccc(O)c1)c1cc(C2CC2)on1 | 0.1 | 83.8* | -4.0 | -5.0
CC(C)n1cnc2c(NC3CCN(Cc4ccccc4)CC3)nc(-c3ccc(C(N)=O)cc3)nc21 | 0.1 | 92.0* | -8.4 | -1.9
O=C(O)C1Nc2ccccc2C2C=CCC12 (stereo unspecified) | -1.9 | -5.7 | 75.2* | 0.3
O=C(CC(=O)c1ccc([N+](=O)[O-])cc1)Nc1cccc(O)c1 | 0.1 | -0.4 | 3.0 | -0.1
CCNC(=O)C1c2ccccc2C(=O)N(C2CCCC2)C1c1cccs1 (stereo unspecified) | 0.1 | 9.3 | 6.9 | 0.2
COC(=O)C(C)N1C(=O)S/C(=C/c2ccc(-c3cc(C(=O)O)ccc3C)o2)C1=O (stereo unspecified) | -0.5 | 3.0 | 29.5 | -1.4
COc1cc(/C=C/[N+](=O)[O-])ccc1OCc1cccc(C(=O)O)c1 | -0.5 | 77.2* | 56.3* | 1.7
SMILES | FBW7 act | TEAD-YAP block | MITF inh | GPR151 ag
CC(=O)c1ccc(OCCCC(=O)NNC(=O)c2ccccc2)cc1 | -0.1 | -35.9 | -8.3 | -1.0
Cc1ccc(NC(=O)CSc2nnc(-c3cccnc3)n2C)cc1[N+](=O)[O-] | 0.7 | 3.9 | 12.9 | -0.9
CCOc1ccccc1OCC(=O)N/N=C1\CCCC(=O)C1 | 0.0 | 47.8* | -5.0 | 1.1
Cc1cc(C(=O)NN=C2C3CC4CC(C3)CC2C4)c2ccccc2n1 | -0.1 | 47.3* | 0.4 | -0.9
O=C(O)c1c2c(nc3ccccc13)CCN(S(=O)(=O)c1ccccc1)C2 | -0.1 | 5.0 | -3.5 | 3.1
C/C(=N\NC(N)=O)c1ccc([N+](=O)[O-])cc1 | -0.1 | 0.7 | 1.1 | 3.4
Nc1ncc(-c2cccc3ncccc23)nc1NCc1ccccc1 | 0.6 | 48.2* | 21.5 | 1.0
COc1cccc(NC(=O)c2ccc(F)c(S(=O)(=O)N(C)Cc3ccccc3)c2)c1 | 0.0 | -3.9 | -6.0 | 2.3
Oc1ccc(-c2noc(-c3ccc(F)cc3)n2)cc1 | 0.5 | 64.6* | -1.0 | -8.9
O=C(Nc1cc(=O)[nH]c(=O)[nH]1)c1cc(Br)ccc1Cl | 0.3 | 54.1* | 14.2 | -1.0
